Consider eight molecules from PubChem BioAssay (NCI).

Compounds without any hit were thinned out: in the full panel of roughly 83,000, 20% have a hit.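 Activity criterion: percent growth below 10, measured after cells in 96-well plates were exposed to a single compound concentration for 48 hours.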 Values without a mark were called inactive. Calls of active or inactive are those of the source.

What all share (assay): NCI-60 one-dose screen, 48 h (100 = growth as untreated, 0 = no growth, -100 = all killed)
The test system of one assay is HCT-15 colon. The following applies: 10 µM.
The test system of a further assay is HT29 colon. The following applies: 10 µM.
The subject of another assay is SNB-75 CNS. The following applies: 10 µM.
Another assay has as its system SNB-19 CNS. The following applies: 10 µM.
The subject of another assay is U251 CNS. The following applies: 10 µM.
A further assay has as its system PC-3 prostate. The following applies: 10 µM.
In the next assay the test system is SK-MEL-5 melanoma. The following applies: 10 µM.
Another assay concerns UACC-62 melanoma. The conditions noted are these: 10 µM unless noted.
The test system of the next assay is LOX IMVI melanoma. The conditions noted are these: 10 µM.
The subject of a further assay is SK-MEL-28 melanoma. The conditions noted are these: 10 µM.
A further assay has as its system SK-MEL-2 melanoma. The conditions noted are these: 10 µM.
A further assay concerns EKVX NSCLC. The following applies: 10 µM.
The subject of a further assay is SN12C renal. The following applies: 10 µM.
Another assay relates to UO-31 renal. The following applies: 10 µM.
A further assay deals with TK-10 renal. The conditions noted are these: 10 µM unless noted.
A further assay deals with ACHN renal. The conditions noted are these: 10 µM.
The subject of the next assay is CAKI-1 renal. The following applies: 10 µM.
Another assay has as its system A498 renal. The conditions noted are these: 10 µM.
In the next assay the test system is CCRF-CEM leukemia. The following applies: 10 µM.
The subject of the next assay is MOLT-4 leukemia. The conditions noted are these: 10 µM.

Consider `CCOC(=O)C(O)C(O)C(=O)OCC` (stereo not given), for which the growth was 99.1% in the assay with HCT-15 colon; 105% with HT29 colon; 99% in the assay on SNB-75 CNS; 103% with SNB-19 CNS; 102% with U251 CNS; 98% with PC-3 prostate. Moreover, the growth was 97.5% in the assay on SK-MEL-5 melanoma; 102% with UACC-62 melanoma; 99.8% with LOX IMVI melanoma; 106% in the assay with SK-MEL-28 melanoma; 103% in the assay on SK-MEL-2 melanoma; 111% in the assay with EKVX NSCLC. The growth in the assay with SN12C renal is 102%; in the assay with UO-31 renal, 97.1%; in the assay with TK-10 renal, 102%; in the assay with ACHN renal, 109%; in the assay on CAKI-1 renal, 101%; in the assay on A498 renal, 101%. In addition, the growth is 107% in the assay on CCRF-CEM leukemia and 104% in the assay with MOLT-4 leukemia.
As to `CC(=O)OCCC(C)CCC=C(C)C` (stereo not given), the growth in the assay on HCT-15 colon is 92.5%; with HT29 colon it was 105%; with SNB-75 CNS, 95.9%; in the assay with SNB-19 CNS, 103%; with U251 CNS, 102%; in the assay with PC-3 prostate, 92.3%. Moreover, the growth in the assay with SK-MEL-5 melanoma was 101%; in the assay with UACC-62 melanoma, 97.8%; in the assay with LOX IMVI melanoma, 103%; in the assay on SK-MEL-28 melanoma, 113%; with SK-MEL-2 melanoma, 98.1%; with EKVX NSCLC it was 100%. For the same molecule, the growth with SN12C renal was 101%; in the assay with UO-31 renal it was 88%; with TK-10 renal it was 106%; in the assay with ACHN renal, 104%; with CAKI-1 renal, 103%; with A498 renal, 100%. For the same molecule, the growth with CCRF-CEM leukemia was 104%; in the assay on MOLT-4 leukemia, 114%.
Take `CCOC(=O)c1ccc(Nc2sc(C(=O)c3cccc([N+](=O)[O-])c3)c(N)c2C#N)cc1`: the growth was 32.3% in the assay on HCT-15 colon; 8.29% (active) in the assay on HT29 colon; -6.96% (active) with SNB-75 CNS; 48.8% in the assay on SNB-19 CNS; 11.5% in the assay on U251 CNS; 31.1% with PC-3 prostate. The growth in the assay with SK-MEL-5 melanoma is 10.9%; in the assay with UACC-62 melanoma it was 28.6%; in the assay on LOX IMVI melanoma it was 39.5%; with SK-MEL-28 melanoma it was 63.1%; in the assay with SK-MEL-2 melanoma, 33%; in the assay with EKVX NSCLC it was 62.1%. Also, the growth in the assay on SN12C renal was 52.9%; in the assay on UO-31 renal, 31.1%; in the assay with TK-10 renal it was 74.1%; in the assay on ACHN renal it was 41.3%; in the assay with CAKI-1 renal, -17.8% (active); in the assay on A498 renal, 38.4%. Further, the results for the growth in the assay on CCRF-CEM leukemia and in the assay on MOLT-4 leukemia were 5.1% (active) and 23.6%, respectively.
Turning to `CCOc1ccc(Br)cc1/C=N\N=C\c1cc(Br)ccc1OCC`, the growth is 109% in the assay with HCT-15 colon; 107% in the assay with HT29 colon; 98.5% in the assay with SNB-75 CNS; 117% in the assay with SNB-19 CNS; 103% with U251 CNS; 93.8% in the assay on PC-3 prostate. The growth in the assay with SK-MEL-5 melanoma is 109%; in the assay on UACC-62 melanoma, 104%; in the assay on LOX IMVI melanoma, 105%; with SK-MEL-28 melanoma, 115%; in the assay on SK-MEL-2 melanoma, 109%; with EKVX NSCLC, 107%. The growth in the assay on SN12C renal was 102%; in the assay with UO-31 renal, 88.8%; in the assay with TK-10 renal, 111%; in the assay with ACHN renal, 104%; in the assay on CAKI-1 renal, 90.8%; in the assay with A498 renal, 141%. Also, the figures for the growth with CCRF-CEM leukemia and in the assay on MOLT-4 leukemia were -3.92% (active) and 102%, respectively.
Take `O=C(O)C(Cc1ccccc1)C(=O)O`: the growth in the assay with HCT-15 colon was 103%; in the assay with HT29 colon, 123%; in the assay on SNB-75 CNS, 95.9%; in the assay on SNB-19 CNS, 106%; in the assay on U251 CNS, 108%; in the assay on PC-3 prostate, 94%. For the same molecule, the growth in the assay on SK-MEL-5 melanoma is 89.6%; in the assay on UACC-62 melanoma it was 101%; in the assay with LOX IMVI melanoma, 100%; in the assay on SK-MEL-28 melanoma, 113%; with SK-MEL-2 melanoma it was 111%; with EKVX NSCLC, 106%. Further, the growth is 103% with SN12C renal; 91.6% in the assay on UO-31 renal; 105% with TK-10 renal; 111% in the assay on ACHN renal; 102% with CAKI-1 renal; 89.1% in the assay on A498 renal. Besides, the growth was 97.9% in the assay on CCRF-CEM leukemia and 116% in the assay on MOLT-4 leukemia.
`C#CC(C)(O)c1ccc(Cl)cc1` (stereo not given): the growth was 98.4% in the assay on HCT-15 colon; 102% in the assay on HT29 colon; 98.8% with SNB-75 CNS; 106% in the assay with SNB-19 CNS; 97.8% in the assay on U251 CNS; 96.6% with PC-3 prostate. In addition, the growth is 101% with SK-MEL-5 melanoma; -18.6% (active) in the assay on UACC-62 melanoma; 94.5% in the assay with LOX IMVI melanoma; 110% in the assay on SK-MEL-28 melanoma; 106% in the assay on SK-MEL-2 melanoma; 98.6% in the assay on EKVX NSCLC. For the same molecule, the growth is 113% in the assay with SN12C renal; 99.4% in the assay with UO-31 renal; 106% in the assay on TK-10 renal; 110% in the assay on ACHN renal; 103% in the assay with CAKI-1 renal; 98% in the assay on A498 renal. Besides, the growth in the assay on CCRF-CEM leukemia is 103%; with MOLT-4 leukemia, 107%.
Consider `O=C1N(C[P+](c2ccccc2)(c2ccccc2)c2ccccc2)CCCN1C[P+](c1ccccc1)(c1ccccc1)c1ccccc1`, for which the growth with HCT-15 colon was 110%; in the assay with HT29 colon, 102%; with SNB-75 CNS, 88.4%; in the assay on SNB-19 CNS, 98.3%; in the assay with U251 CNS it was 95.2%; in the assay on PC-3 prostate, 92.5%. Further, the growth in the assay on SK-MEL-5 melanoma was 106%; with UACC-62 melanoma, 94.7%; with LOX IMVI melanoma, 108%; with SK-MEL-28 melanoma, 102%; in the assay with SK-MEL-2 melanoma, 122%; with EKVX NSCLC, 97%. The growth with SN12C renal was 97.3%; in the assay with UO-31 renal it was 87.1%; with TK-10 renal, 106%; with ACHN renal, 97.1%; in the assay with CAKI-1 renal, 89.4%; in the assay with A498 renal, 85.5%. Moreover, the growth was 107% in the assay with CCRF-CEM leukemia and 97.7% with MOLT-4 leukemia.
With `Nc1ccc(N)c([N+](=O)[O-])c1`, the growth was 109% in the assay on HCT-15 colon; 121% in the assay with HT29 colon; 102% in the assay with SNB-75 CNS; 99.5% in the assay with SNB-19 CNS; 107% with U251 CNS; 102% in the assay on PC-3 prostate. The growth is 95.2% with SK-MEL-5 melanoma; 98.5% in the assay with UACC-62 melanoma; 100% in the assay on LOX IMVI melanoma; 115% in the assay on SK-MEL-28 melanoma; 115% with SK-MEL-2 melanoma; 110% in the assay with EKVX NSCLC. Also, the growth was 97.8% with SN12C renal; 88.2% in the assay with UO-31 renal; 130% in the assay on TK-10 renal; 102% in the assay with ACHN renal; 106% in the assay on CAKI-1 renal; 100% in the assay on A498 renal. Also, the growth in the assay on CCRF-CEM leukemia was 107%; with MOLT-4 leukemia, 104%.
